Source: PubChem BioAssay AID651919 (Sanford-Burnham Center for Chemical Genomics, 2012)

Molecular target: C-X-C chemokine receptor type 6 (Homo sapiens) (UniProt O00574)
Test: antagonism of CXCR6 versus CXCR5 signaling – cell-based, CHO-K1 PathHunter beta-arrestin, luminescence, set 4, selectivity assay for CXCR6 antagonist project, profiling panel (AID 651919)
Conditions: run 4, at 79 µM (top of the series)

Chain of C-X-C chemokine receptor type 6 (Homo sapiens) (O00574 whole entry, looked up): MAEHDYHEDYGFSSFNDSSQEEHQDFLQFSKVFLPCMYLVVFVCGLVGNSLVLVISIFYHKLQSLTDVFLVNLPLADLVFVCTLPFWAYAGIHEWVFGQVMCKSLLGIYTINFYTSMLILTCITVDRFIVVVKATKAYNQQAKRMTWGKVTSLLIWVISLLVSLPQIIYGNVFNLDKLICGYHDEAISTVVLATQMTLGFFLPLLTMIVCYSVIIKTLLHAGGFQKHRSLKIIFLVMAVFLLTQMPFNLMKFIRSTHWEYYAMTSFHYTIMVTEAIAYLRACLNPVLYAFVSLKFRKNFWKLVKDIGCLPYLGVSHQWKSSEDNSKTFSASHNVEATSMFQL

| Structure (SMILES) | inhibition [%] |
| --- | --- |
| COc1cc(C(=O)NC2CC3CCCC(C2)N3CC(=O)Nc2ccccc2)cc(OC)c1OC (configuration not stated) | 92.9 |
| COc1cc(C(=O)NC2CC3CCCC(C2)N3CC(=O)Nc2ccccc2Cl)cc(OC)c1OC (configuration not stated) | 99 |
